Inconclusive results are not listed. Entries that show only a call come without a potency. The source made the active and inactive calls. Calls come from the whole dose curve; as a rule, active = well fitted cell-killing curve with a large enough effect in the repeat runs; inconclusive = weak or mixed curves, or effect the other way; inactive = no such curve, though single readings can be large or run the other way.
assay: qHTS assay to identify small molecule antagonists of the progesterone receptor (PR) signaling pathway - cell viability counter screen (AID 1346798); conditions: PR-UAS-bla HEK293T viability, CellTiter-Glo luminescence, 16 h; series mostly up to 92.4 µM; note: nearly all actives have a fitted effect of over 50% in size
Description: National Center for Advancing Translational Sciences [NCATS]
NIH Chemical Genomics Center [NCGC]
U.S. Environmental Protection Agency [EPA]
National Institutes of Environmental Health Sciences [NIEHS]
National Toxicology Program [NTP]
U.S. Food and Drug Administration [FDA]
Progesterone receptor (PR), a nuclear hormone receptor, plays an important role in development, metabolic homeostasis and reproduction. It is activated by the steroid hormone progesterone. Endocrine disrupting chemicals (EDCs) and their interactions with steroid hormone receptors like PR causes disruption of normal endocrine function. To identify the compounds that inhibit PR signaling, a PR-UAS-bla GripTite cell line i.e. PR-UAS-bla HEK293T (Invitrogen, Carlsbad, CA, USA) containing a beta-lactamase reporter gene under the control of an UAS response element was used to screen Tox21 10K compound library. The cytotoxicity of the Tox21 compound library against the PR-bla cell line was tested in parallel by measuring the cell viability using CellTiter-Glo assay in the same wells.
Tox21 Assay Protocol Summary:
PR-UAS-bla HEK293T cells were dispensed at 3,000 cells/4 uL of assay medium containing 2% charcoal stripped FBS per well into black wall/clear-bottom 1536-well plates using a Multidrop Combi (ThermoFisher Scientific, Waltham, MA) dispenser. After the assay plates were incubated at a 37C and 5% CO2 for 4 hr, 23 nL of compounds dissolved in DMSO, positive controls or DMSO only was transferred to the assay plate by a Pintool station (Kalypsys, San Diego, CA), followed by addition of 1 uL of R5020 in assay medium using a Flying Reagent Dispenser (FRD, Aurora Discovery, San Diego, CA). The plates were incubated at 37C and 5% CO2 for 16 hr. Then 1 uL of LiveBLAzer B/G FRET substrate was added using a Flying Reagent Dispenser, the plates were incubated at room temperature for 2 hours, and fluorescence intensity was measured by an Envision plate reader (PerkinElmer, Shelton, CT). For cell viability readout that measures cytotoxicity, 4 uL/well of CellTiter-Glo reagent was added into the assay plates using a FRD. After 30 min incubation at room temperature, the luminescence intensity in the plates was measured using a ViewLux (PerkinElmer) plate reader.

**Q.** With `C=C1C[C@]23C[C@@]1(O)CC[C@H]2[C@@]12C=C[C@H](O)[C@@](C)(C(=O)O1)[C@H]2[C@@H]3C(=O)O` as the compound, how does the Potency read?
**A.** The Potency was “inactive”.

**Q.** Which Potency does the source give for `CC(=O)c1nccs1` here?
**A.** The Potency was “inactive”.

**Q.** For `Clc1cccc(Cl)c1NC1=NCCN1`, which Potency is on record?
**A.** Its Potency is “inactive”.

**Q.** For `OB(O)O`, which Potency is on record?
**A.** The Potency was “inactive”.

**Q.** Which Potency does the source give for `Nc1nc(N)c2nc(-c3ccccc3)c(N)nc2n1` here?
**A.** Its Potency is “inactive”.

**Q.** With `CC(=O)OCCC(C)C` as the compound, how does the Potency read?
**A.** Its Potency is “inactive”.

**Q.** For `O=c1n(CCCN2CCN(c3cccc(Cl)c3)CC2)nc2ccccn12`, which Potency is on record?
**A.** The Potency was “inactive”.

**Q.** With `CCCCC(=O)O` as the compound, how does the Potency read?
**A.** Its Potency is “inactive”.

**Q.** Which Potency does the source give for `CCN(CC)CCNC(=O)c1ccc(N)cc1` here?
**A.** The Potency was “inactive”.

**Q.** For `C=C(CC(=O)O)C(=O)O`, which Potency is on record?
**A.** The Potency was “inactive”.

**Q.** With `CCc1cccc(CC)c1N` as the compound, how does the Potency read?
**A.** The Potency was “inactive”.

**Q.** Which Potency does the source give for `CCCCC(CC)COC(=O)c1ccc(C(=O)OCC(CC)CCCC)cc1` (stereo not given) here?
**A.** The Potency was “inactive”.

**Q.** Which Potency does the source give for `CCOC(=O)c1ccc(O)cc1` here?
**A.** The Potency was “inactive”.

**Q.** With `O=C(O)C1=NN(c2ccc(S(=O)(=O)O)cc2)C(=O)C1` as the compound, how does the Potency read?
**A.** The Potency was “inactive”.

**Q.** Which Potency does the source give for `CC/C(C)=N/O` here?
**A.** Its Potency is “inactive”.

**Q.** Which Potency does the source give for `COCN(COC)c1nc(N(COC)COC)nc(N(COC)COC)n1` here?
**A.** The Potency was “inactive”.

**Q.** Which Potency does the source give for `CC(C)c1ccc(C(C)C)cc1` here?
**A.** The Potency was “inactive”.

**Q.** Which Potency does the source give for `COc1c(Cl)ccc(Cl)c1C(=O)O` here?
**A.** The Potency was “inactive”.

**Q.** For `CC(=O)Nc1ccc(CC(=O)O)cc1`, which Potency is on record?
**A.** The Potency was “inactive”.

**Q.** For `COc1ccc([C@@H]2CC(=O)c3c(O)cc(O[C@@H]4O[C@H](CO[C@@H]5O[C@@H](C)[C@H](O)[C@@H](O)[C@H]5O)[C@@H](O)[C@H](O)[C@H]4O)cc3O2)cc1OC`, which Potency is on record?
**A.** Its Potency is “inactive”.

**Q.** With `Cc1ccccc1Cl` as the compound, how does the Potency read?
**A.** Its Potency is “inactive”.

**Q.** Which Potency does the source give for `O=C1OC(=O)c2c(Cl)c(Cl)c(Cl)c(Cl)c21` here?
**A.** Its Potency is “inactive”.

**Q.** Which Potency does the source give for `Nc1cccc(N)n1` here?
**A.** The Potency was “inactive”.

**Q.** With `N[C@@H](Cc1cc(I)c(Oc2ccc(O)c(I)c2)c(I)c1)C(=O)O` as the compound, how does the Potency read?
**A.** Its Potency is “inactive”.

**Q.** For `CC1(C)C(=O)N(Cl)C(=O)N1Cl`, which Potency is on record?
**A.** Its Potency is “inactive”.

**Q.** Which Potency does the source give for `NC(=O)NC(N)=O` here?
**A.** Its Potency is “inactive”.

**Q.** For `O=C(NCC1CCCCN1)c1cc(OCC(F)(F)F)ccc1OCC(F)(F)F` (stereo not given), which Potency is on record?
**A.** Its Potency is “inactive”.

**Q.** For `C=CC(C)(C)C`, which Potency is on record?
**A.** The Potency was “inactive”.

**Q.** With `CC1(C)[C@@H](O[C@H]2O[C@H](C(=O)O)[C@@H](O)[C@H](O)[C@H]2O[C@@H]2O[C@H](C(=O)O)[C@@H](O)[C@H](O)[C@H]2O)CC[C@]2(C)[C@H]3C(=O)C=C4[C@@H]5C[C@@](C)(C(=O)O)CC[C@]5(C)CC[C@@]4(C)[C@]3(C)CC[C@@H]12` as the compound, how does the Potency read?
**A.** The Potency was “inactive”.

**Q.** Which Potency does the source give for `O=C(Cl)c1ccc(C(=O)Cl)cc1` here?
**A.** The Potency was “inactive”.

**Q.** Which Potency does the source give for `CS(=O)(=O)c1ccc(Cl)cc1` here?
**A.** Its Potency is “inactive”.

**Q.** With `O=[N+]([O-])c1ccccc1C(F)(F)F` as the compound, how does the Potency read?
**A.** The Potency was “inactive”.

**Q.** For `COc1c2ccoc2cc2oc(=O)ccc12`, which Potency is on record?
**A.** Its Potency is “inactive”.

**Q.** For `CCCCCCCC(=O)O`, which Potency is on record?
**A.** Its Potency is “inactive”.

**Q.** For `CC(=O)OC[C@H]1O[C@@](COC(C)=O)(O[C@H]2O[C@H](COC(C)=O)[C@@H](OC(C)=O)[C@H](OC(C)=O)[C@H]2OC(C)=O)[C@@H](OC(C)=O)[C@@H]1OC(C)=O`, which Potency is on record?
**A.** Its Potency is “inactive”.

**Q.** For `CCCN(CCC)C(=O)SCC`, which Potency is on record?
**A.** The Potency was “inactive”.

**Q.** With `CC(O)CNCC(C)O` (stereo not given) as the compound, how does the Potency read?
**A.** Its Potency is “inactive”.

**Q.** With `CC(=O)OCc1ccc2c(c1)OCO2` as the compound, how does the Potency read?
**A.** The Potency was “inactive”.

**Q.** For `C=CC(=O)NCOCCCC`, which Potency is on record?
**A.** The Potency was “inactive”.

**Q.** For `CCOC(=O)CC(=O)OCC`, which Potency is on record?
**A.** Its Potency is “inactive”.
